aSyn 5UTR inh: 5' untranslated region of α-synuclein, MLPCN primary screen. alpha-synuclein 5'UTR reporter, inhibitor activity. inhibition, % (tested at 7.5 µM). actives 0.82% (n = 300,000). AID 1813; in the data active means inhibition above about 60%;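 further: H4 neuroglioblastoma cells stably carrying SNCA 5'UTR luciferase fusion; 0% = DMSO wells and 100% = positive control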
BaF3 parental: counter-screen for JAK2V617F inhibitors: parental Ba/F3 viability inhibitors | CellTiter-Glo ATP luminescence | actives 1.1% (n = 220,000) | inhibition, % at 5.6 µM;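 active means inhibition above a per-campaign cutoff, the mean inhibition of all tested compounds plus 3 SD, cut at about 27% in these data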;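 further: 0% = DMSO wells and 100% = JAK Inhibitor I control wells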
Ba/F3 V617F tox: lowers viability of Ba/F3 cells expressing EpoR and JAK2V617F | actives 1.1% (n = 220,000) | inhibition, % at 5.6 µM | ATP luminescence | AID 1446;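 active means inhibition above the campaign mean plus 3 SD over all tested compounds, cut at about 24% in these data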;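 further: cytokine-independent growth of Ba/F3 cells driven by EpoR plus mutant JAK2; 0% = DMSO-treated cells and 100% = JAK inhibitor I control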
APP 5UTR inh: APP translation inhibition; SH-SY5Y APP 5'UTR-luciferase reporter, luminescence; inhibition, % at 2 µM; actives 0.82% (n = 190,000); AID 1285;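 active means inhibition above a set limit, derived from the sample mean plus 3 SD, cut at about 45% in these data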
KLF5 inh: inhibitors of KLF5 expression; DLD-1 KLF5 promoter-luciferase reporter, luminescence; inhibition, % at 5 µM; actives 0.23% (n = 290,000); AID 1700;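 active means inhibition above a per-plate limit of that plate's mean compound inhibition plus 3 SD, cut at about 60% in these data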;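 further: 0% = DMSO wells and 100% = LY294002 at 200 µM; higher means less KLF5 promoter-driven luciferase light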
IEC-6 tox: counter-screen for KLF5 inhibitors: cytotoxicity in IEC-6 cells; IEC-6 cytotoxicity, luminescence viability; inhibition, % at 5 µM; actives 0.78% (n = 290,000); AID 1825; in the data active means inhibition above about 22%;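 further: 0% = plate median of test compound wells and 100% = cytotoxic reference compound wells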
Numbers without * were called inactive; ? = inconclusive; nt = no result shown; ! = repeats disagree. Most compounds without a hit are left out; they make up all but 2.1% or so of the library.

SMILES	aSyn 5UTR inh	BaF3 parental	Ba/F3 V617F tox	APP 5UTR inh	KLF5 inh	IEC-6 tox
CCn1cc(C(=O)NN)c(=O)c2cc(F)c(N3CCN(C)CC3)cc21	13	nt	nt	nt	-36	0
COc1ccc(CCNC(=O)c2nonc2N)cc1OC	-6	69*	-2	-22	-18	-3
COc1ccccc1N1C(=O)c2cccc3cccc(c23)C1=O	13	nt	nt	nt	-8	-3
COc1ccc(C(=O)Nc2ccc3ccccc3c2)cc1OC	-176	nt	nt	nt	-190	8
CCOc1ccc(/C=N/NC(=O)c2nnn(-c3nonc3N)c2CN(C)C2CCCCC2)cc1	1	nt	nt	nt	-6	-1
COc1ccc(NC2=CC(=O)CC(c3ccccc3)C2)c(OC)c1 (configuration not stated)	12	43*	39*	4	38	17
CC1CCCC(C)N1C(=O)c1ccc(S(=O)(=O)NCc2ccco2)cc1 (configuration not stated)	-8	nt	nt	nt	-16	4
CN1/C(=C/C(=O)c2nc(S(C)(=O)=O)ncc2Cl)C(C)(C)c2ccccc21	?	92*	87*	57*	-30	-4
C(=N\Nc1ccc2ccccc2n1)/c1ccc2c(c1)OCCO2	108*	-1	-1	-48	58	4
C[C@H]1COC2=C1C(=O)C(=O)c1c2ccc2c1CCCC2(C)C	102*	-6	-2	2	-6	-1
CCN(CC)S(=O)(=O)c1cccc(NC(=O)COc2ncnc3sccc23)c1	14	3	-1	3	-26	2
COc1ccc(-c2oc3cccnc3c2C#CC2(O)CCCCC2)cc1	8	nt	nt	nt	-35	5
CSCCC(NS(=O)(=O)c1ccccc1F)C(=O)NCCCn1nc(C)cc1C (configuration not stated)	-2	nt	nt	nt	nt	nt
O=C(N/N=C/c1c[nH]c2ccccc12)C1COc2ccccc2O1 (configuration not stated)	76*	2	2	26	4	-4
Cc1cc2oc(=O)cc(CN3CCCCC3C)c2cc1Cl (configuration not stated)	34	nt	nt	nt	-16	-2
O=C(COC(=O)C1CC(=O)N(Cc2ccccc2)C1)c1ccc(F)cc1 (configuration not stated)	9	9	0	-57	-13	4
Cc1ccc(C)c(NC(=O)C(Sc2nnc(-c3cccs3)o2)c2ccccc2)c1 (configuration not stated)	nt	72*	89*	-8	-1	11
COc1ccccc1Nc1ccc(NC(=O)c2cccc([N+](=O)[O-])c2C)cc1	-47	nt	nt	nt	-39	9
O=C(N/N=C\c1ccc([N+](=O)[O-])s1)c1cncc(Br)c1	77*	8	2	31	-19	10
CCOC(=O)c1cnc(Nc2nc3ccccc3o2)nc1CN1CCN(c2ccccc2)CC1	nt	6	-1	-17	-14	-2
O=C(Nc1ccc2c(c1)OCCO2)NC1(C(F)(F)F)Oc2ccccc2O1	62*	7	9	1	-31	-4
Nc1ccc(O)cc1C(=O)OCC(=O)c1ccc(C2CCCCC2)cc1	-37	30*	71*	49*	-9	2
CSc1nsc(SCC(=O)Nc2ccc(C(N)=O)cc2)n1	-28	nt	nt	nt	-25	8
Cn1c(-c2ccccc2)c(/C=N/NC(=O)c2cccnc2)c2ccccc21	-16	6	0	-4	-45	9
C(#Cc1ccccc1)C[N+]1(CC#Cc2ccccc2)CCCCC1	28	69*	87*	2	12	-1
SMILES	aSyn 5UTR inh	BaF3 parental	Ba/F3 V617F tox	APP 5UTR inh	KLF5 inh	IEC-6 tox
COc1ccc(C2C(C#N)=C(N)Oc3c2ccc2cccnc32)cc1OC (configuration not stated)	23	76*	78*	92*	53	17
Cc1ccc(-c2nn(CC(=O)NCc3cc(-c4nn(C)c(=O)c5ccccc45)ccc3C)c(=O)c3ccccc23)cc1	114*	2	-4	-4	-12	0
Cc1cc(NC(=O)c2ccc3c(c2)OCO3)no1	-60	3	-3	-92	-106	4
Cc1sc2cc3c(c(C(=O)c4ccccc4)[n+]2c1C)-c1cccc2cccc-3c12	37	88*	100*	14	-1	6
COc1ccccc1NC(=O)COc1coc(CN2CCN(c3ccccc3)CC2)cc1=O	3	nt	nt	nt	nt	nt
O=C1CCNc2cc3ccccc3cc21	78*	17	7	5	3	16
Cc1nn(C)cc1C(C)NC(=O)c1cc(COc2ccc(F)c(F)c2)on1 (configuration not stated)	-13	nt	nt	nt	-23	4
CC(=O)Nc1ccc(NC(=O)C(=O)NCC(c2ccco2)N2CCc3ccccc32)cc1 (configuration not stated)	10	nt	nt	nt	nt	nt
CCCC(=O)NC(c1ccc(N(C)C)cc1)c1c(O)ccc2ccccc12 (configuration not stated)	-2	2	-2	3	2	-8
Cc1cc(NC(=O)CNCC(c2ccccc2)N(C)C)c([N+](=O)[O-])cc1C (configuration not stated)	0	nt	nt	nt	17	6
CCN(Cc1ccccc1)S(=O)(=O)c1ccc(C(=O)Nc2nnc(C)o2)cc1	24	nt	nt	nt	42	17
COCCCn1c(=S)[nH]c2sc3c(c2c1=O)CCCS3	-41	4	6	-23	-17	1
CCOc1ccc(S(=O)(=O)NCc2ccncc2)cc1	16	61*	65*	13	-28	20
CC1CN(CC(O)COc2ccc(C#N)cc2)CCN1CC(O)COc1ccc(C#N)cc1 (configuration not stated)	5	nt	nt	nt	-58	2
CC(C)N(c1ccccc1)c1ccc(NC(=O)COC(=O)CCN2C(=O)c3cccc([N+](=O)[O-])c3C2=O)cc1	34	8	-3	5	-10	-5
C/C(CC(=O)Nc1cc(C)ccn1)=N\NC(=O)c1cccc(C)c1O	-63	nt	nt	nt	-8	-6
COCCOC(=O)c1[nH]c2c(c1C)C(=O)CC(c1ccco1)C2 (configuration not stated)	44	77*	76*	96*	16	17
COC(=O)[C@@H](Cc1c[nH]c2ccccc12)NC(=O)CNC(=O)c1ccccc1OC	29	nt	nt	nt	-10	2
O=c1c(Cl)c(N2CCCCC2)cnn1-c1nc2ccccc2[nH]1	93*	15	16	-97	50	16
CC1CCCN(CCCN2C(=O)C3C(C(=O)Nc4cccc(Cl)c4)C4C=CC3(O4)C2C(=O)NC2CCCCC2)C1 (configuration not stated)	-6	nt	nt	nt	-25	-4
COc1ccc(OC)c(C2Nc3ccccc3NC3=C2C(=O)CC(C)(C)C3)c1 (configuration not stated)	-2	nt	nt	nt	-32	2
CSc1ccccc1NC(=O)c1c(Br)cnn1C	20	3	3	51*	-31	1
Cc1cc(=O)n(-c2ccc(O)cc2)[nH]1	15	60*	51*	0	13	4
COc1cccc(Sc2ccccc2/C=N/NC(N)=O)c1	16	7	3	65*	16	7
c1ccc2c(c1)CC(N1CCCCC1)c1ccccc1S2 (configuration not stated)	90*	nt	nt	nt	nt	nt

Compound activity: PubChem BioAssay, several laboratories
